± gives the standard deviation of the averaged measurements. Over roughly 25,000 sequences, “ln(normalized median fluorescence intensity)” has its median near 8.6; the highest 2% begin near 10. The full list was thinned out, with the highest values kept by preference.
Test system: PfAP2-EXP AP2 domain (GST-tagged)
Assay: gcPBM binding intensity (ln(normalized median fluorescence intensity)); higher = stronger DNA binding
How it was run: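 An Agilent 4 × 180k array of primer-extended double-stranded 36-bp intergenic genomic probes, with negative controls, was incubated for 1 h with GST-tagged P. falciparum DNA-binding domains expressed in E. coli. Alexa488 anti-GST antibody detected bound protein, scanned at 488 nm. Binding intensity is the highest Masliner-normalised natural-log median intensity across replicate spots of either probe orientation.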

Row | Sequence | gcPBM binding intensity (ln)
1 | AATGTAAAATATATGTGTACATATGTTTATATATAT [XGTACX_site2216] | 8.71 ± 0.23
2 | AATTAAATTATAAGCACACACATATATATATATATA [CACACA_site3351] | 10.2 ± 0.32
3 | ATATATATATATAATGCACACATTATGAATTATGTA [CACACA_site3384] | 9.98 ± 0.26
4 | TTTAAGATTTTGTAATGTACATATATACATATATAT [XGTACX_site399] | 8.45 ± 0.33
5 | CTAAAATACGGACACACACACACATATATATATATA [CACACA_site6138] | 10.3 ± 0.15
6 | GTATTTTTTTTAATATGTACATATAAAATATTTTAT [XGTACX_site8329] | 8.96 ± 0.31
7 | AGAATATTTATATGATGTACTTATATATATATATAT [XGTACX_site3021] | 9.97 ± 0.47
8 | ATATATATATATATATGTACATAAATATTTTAAAAT [XGTACX_site4980] | 10.3 ± 0.4
9 | AAAAATAAAAAATATAAAAATATAAAAATATAAAAA [XGTACX_negctrl_site51] | 8.32 ± 0.38
10 | TTAAAAAAAAAAAAAAGTACATAAGTATATATAATA [XGTACX_site4295] | 8.43 ± 0.45
11 | AGTATAGATGTATACACACACCAAACGTTAAAAAAA [CACACA_site7443] | 8.71 ± 0.53
12 | AAATTTATAAATTAAAGTACATATTTCTTGAATATT [XGTACX_site859] | 8.34 ± 0.48
13 | TATATACATGCATATACACACATATATTTATTTATA [CACACA_site6327] | 8.7 ± 0.33
14 | TATATATATAACAGAATGCACTTTATATGTTCATAT [GTGCAC_site9880] | 8.94 ± 0.14
15 | AAAAGCACAAAAAATACACACACAAAAAATAAAAAA [CACACA_site8545] | 8.5 ± 0.57
16 | AAGGTAAAATATAAGTGTACTTTTTCTTAATCTTCG [XGTACX_site514] | 8.31 ± 0.15
17 | AATATAATATAATGCACACATAAAAAAAAAAAAATC [CACACA_site1303] | 8.7 ± 0.32
18 | CACAGACACCCATACACACACATACCCATATATATA [CACACA_site5023] | 8.79 ± 0.32
19 | AAAATAAAATTAGTTGCATGCAACTTAAACAGAAAT [TGCATGCA_site860] | 10.3 ± 0.35
20 | ATATATATGTATGTATGTACTTATTTATTTATTTAT [XGTACX_site7740] | 8.32 ± 0.16
21 | GTAATCCACAAACACACACACATACACATATATATA [CACACA_site2728] | 8.78 ± 0.34
22 | ATAAATAAAACAAAATGTACAAATATTCATATATTC [XGTACX_site1307] | 8.49 ± 0.32

Row | Sequence | gcPBM binding intensity (ln)
23 | TACTTTATATAAAGATCAAAAAATAAATAATTATAA [TGCATGCA_negctrl_site446] | 8.45 ± 0.21
24 | ATATATATATATAATACACACTAAAGTAACATAATA [CACACA_site5580] | 9.74 ± 0.11
25 | TTTTTTTTTAAAACATAATAAAAAATAAAACAACCT [GTGCAC_negctrl_site92] | 8.77 ± 0.28
26 | TATATATTTTTTTCAAGTACACATTACAGTTACATA [XGTACX_site2713] | 8.62 ± 0.38
27 | TACGATGTTTTAAAATGTACATAAAAGTCACATAAG [XGTACX_site3297] | 8.52 ± 0.34
28 | ATATATAATCATCACACATGCAGCCCTGATGAAAAA [TGCATGCA_site687] | 8.77 ± 0.38
29 | ATGCTTCCTTAGGAATGTACACACATATATAATATG [XGTACX_site873] | 8.69 ± 0.35
30 | TTTTAAAAAGATCATTAAAAAAAAAAAAAGAACAAA [CACACA_negctrl_site528] | 8.53 ± 0.41
31 | TATACACATATATAAACACACAAAAAAAAAAAAAAA [CACACA_site7041] | 8.19 ± 0.63
32 | ATCAGATATATATATTGTACATTTATATATAAATCA [XGTACX_site1960] | 8.46 ± 0.36
33 | TTAAGATCCTAAAAAACACACAATTGTGAATAATAA [CACACA_site3872] | 8.69 ± 0.53
34 | ATATATATATATATGTGTACATATTTTTTTGAAGTG [XGTACX_site248] | 10.1 ± 0.29
35 | ATATTATATATATACACACACACATGCATGCACCTA [CACACA_site106] | 10.07 ± 0.099
36 | ATATATATAAATATATGTACTAATATATACATATAT [XGTACX_site2289] | 8.22 ± 0.092
37 | TCCTACATATTATAGTGTACATTTTCATGTTCATAT [XGTACX_site4308] | 8.62 ± 0.39
38 | TAATGATAAATACATACACACAAAAAATGATATATA [CACACA_site7258] | 8.6 ± 0.32
39 | TTTCTTATATTATATAAATATATAGATGTTAATGGT [CACACA_negctrl_site706] | 8.38 ± 0.47
40 | CAACACTTAGATTTTAAGTTCACTGGTTAATATATA [CACACA_negctrl_site707] | 8.12 ± 0.4
41 | ATTCATCCAATAATGTGAATTATCATGATAAACTTA [TGCATGCA_negctrl_site406] | 8.26 ± 0.43
42 | ATAAAAAAATAAATTAGTACATATATATATATATAT [XGTACX_site6971] | 10.1 ± 0.35
43 | AATACATACATATATACATGCATACATATAAATATA [TGCATGCA_site674] | 8.64 ± 0.35
44 | AAAAAAATATATATTACACACATATATACCTATATA [CACACA_site5688] | 8.18 ± 0.47

Reference: the supplement of paper PMC11417369
